According to PubChem BioAssay (NCI):
Compounds without any hit were thinned out: in the full panel of roughly 79,000, 15% have a hit. Cut-off read from the data, not from the text of the source: active = growth inhibition above about 70%; inactive = the rest.

Tests used:
[1] = NCI Yeast Anticancer Drug Screen. Data for the rad50 strain (AID 155);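 note: 0% = growth of vehicle-only cultures of the same strain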; conditions: S. cerevisiae rad50 strain growth inhibition; at 50.0 µM; active compounds read high
Outline: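 Growth of the mutant yeast was measured after compound exposure and referenced to vehicle-treated cultures.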

[2] = NCI Yeast Anticancer Drug Screen. Data for the mec2-1 strain (AID 157); conditions: S. cerevisiae mec2-1 strain, at 50.0 µM, active compounds read high
Outline: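 mec2-1 yeast strain, carrying an alteration in DNA damage repair or cell cycle control, was exposed to compounds; growth inhibition was measured relative to vehicle-treated controls.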

[3] = NCI Yeast Anticancer Drug Screen. Data for the sgs1 mgt1 strain (AID 161);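 note: 0% = growth of cultures given vehicle only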; conditions: S. cerevisiae sgs1 mgt1 strain, at 50.0 µM, active compounds read high
Outline: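 This yeast growth screen uses a strain with defined DNA-repair lesions; compound-treated growth is compared with vehicle-treated growth.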

[4] = NCI Yeast Anticancer Drug Screen. Data for the cln2 rad14 strain (AID 165);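 note: 0% = growth equal to vehicle treated cultures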; conditions: S. cerevisiae cln2 rad14 strain, at 50.0 µM, active compounds read high
Outline: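 Yeast carrying cln2 and rad14 alterations (cell cycle control and DNA damage repair) were exposed to compounds. Growth inhibition was measured against vehicle-treated controls.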

[5] = NCI Yeast Anticancer Drug Screen. Data for the bub3 strain (AID 167); conditions: S. cerevisiae bub3 mutant strain, at 50.0 µM, active compounds read high
Outline: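 Whole-cell yeast assay. The mutant strain was incubated with compounds, and growth inhibition was determined by comparison with vehicle-treated cells.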

[6] = NCI Yeast Anticancer Drug Screen. Data for the mlh1 rad18 strain (AID 175); conditions: S. cerevisiae mlh1 rad18 strain growth inhibition; at 50.0 µM; active compounds read high
Outline: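 Growth inhibition of the yeast strain was measured after compound exposure and expressed relative to vehicle-treated controls. The strain carries defined defects in DNA damage repair.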

Measured: growth inhibition

COC(Cc1cc(C(O)(c2ccc(C(C)(C)C)cc2)c2cc(CC(OC)(c3cc(C(OC)(c4ccc(C(C)(C)C)cc4)c4ccc(C(C)(C)C)cc4)c(C)cc3C)c3cc(C(OC)(c4ccc(C(C)(C)C)cc4)c4ccc(C(C)(C)C)cc4)c(C)cc3C)c(C)cc2C)c(C)cc1C)(c1cc(C(OC)(c2ccc(C(C)(C)C)cc2)c2ccc(C(C)(C)C)cc2)c(C)cc1C)c1cc(C(OC)(c2ccc(C(C)(C)C)cc2)c2ccc(C(C)(C)C)cc2)c(C)cc1C
inactive: [1] -2.75% | [2] -1.25% | [3] 9.05% | [4] -30.6% | [5] 5.55% | [6] 23.6%

O=C(CC(=O)C(F)(F)F)c1ccc2c(c1)Cc1ccccc1-2
inactive: [1] -10.2% | [2] 28.9% | [3] 3.75% | [4] 14.9% | [5] -2.7% | [6] 23.6%

Cc1c(Cl)c2ccc(N(C)C)cc2[nH]c1=O
inactive: [1] -2.9% | [2] 0.45% | [3] -0.1% | [4] -6.35% | [5] 11.2% | [6] 7.65%

Cc1c(C)c(C)c(CNNC(=S)Nc2ccc(S(=O)(=O)N3CCCCC3)cc2)c(C)c1C
inactive: [1] -4.5% | [2] -17.9% | [3] 9.25% | [4] 8.6% | [5] 6.4% | [6] 7.6%

FC(F)(F)c1cc(Nc2nc(-c3ccccc3)nc3c2C(=NCc2ccco2)OC3=NCc2ccco2)ccc1Cl
inactive: [1] 5% | [2] 14.6% | [3] 2.9% | [4] -6.35% | [5] -4.7% | [6] 9.75%

CC(C)COC(=O)c1ccc(NC(=O)CN2CC(C)OC(C)C2)cc1 (stereo not given)
inactive: [1] 43.8% | [2] -10.4% | [3] 61.9% | [4] 56.5% | [5] 7.95% | [6] 47%

O=[N+]([O-])c1cc2c(c([N+](=O)[O-])c1)Nc1cc(Cl)ccc1O2
inactive: [1] 1.6% | [2] 19.8% | [3] 17.6% | [4] 11.8% | [5] 4.4% | [6] 26.9%

CC(C)=CC1CC(=O)C1(C)Sc1ccccc1 (stereo not given)
inactive: [1] 26.9% | [2] -1.5% | [3] 24.2% | [4] 12.9% | [5] 4.7% | [6] 2.95%

CCN(CC)C(=O)N1CCN(c2ccccc2)CC1
inactive: [1] -1.4% | [2] 12.3% | [3] -4.95% | [4] 5.65% | [5] 3.45% | [6] -23.8%

Cc1ccc(SCCSc2ccc(C)cc2)cc1
inactive: [1] 17.7% | [2] 5.8% | [3] 3% | [4] -5.7% | [5] 29.5% | [6] 39.5%

O=C1C(OC(=O)c2ccccc2)=C(OC(=O)c2ccccc2)C(=O)C(OC(=O)c2ccccc2)=C1OC(=O)c1ccccc1
inactive: [1] -7.15% | [2] -1.25% | [3] 13.8% | [4] -22.8% | [5] 2.85% | [6] 2.75%

Cc1nc([N+](=O)[O-])cn1/C=C/Cn1cc([N+](=O)[O-])nc1C
inactive: [1] -3.25% | [2] -18.9% | [3] 5% | [4] 6.65% | [5] -25.7% | [6] 4.8%

COc1c2occc2cc2ccc(=S)oc12
inactive: [1] 13.2% | [2] -10.4% | [3] 7.35% | [4] -4.6% | [5] -19.9% | [6] 23.1%

CN(C)C(=O)c1cccc(C2CCCCC2)c1O
inactive: [1] -10.8% | [2] 1.85% | [3] 14.6% | [4] -81.4% | [5] -18.6% | [6] -14.7%

Cc1ccc(-c2nn[nH]n2)cc1[N+](=O)[O-]
inactive: [1] 5.65% | [2] 8.6% | [3] -0.65% | [4] -11% | [5] -21.9% | [6] 16.1%

COC(=O)C(=O)C(C(=O)C=C(C)C)c1nc2n(c1O)C(=N)N=N2 (stereo not given)
inactive: [1] 13.2% | [2] 20.9% | [3] 14.3% | [4] -1.75% | [5] 13.1% | [6] 17.4%

COC(=O)c1ccc(C2CCC(OC(c3ccccc3)c3ccccc3)CC2)cc1 (stereo not given)
inactive: [1] 39.6% | [2] -12.7% | [3] 26% | [4] -23.6% | [5] 0.85% | [6] -3.85%

N[C@@H](C[C@H]1CCC(=O)[C@@H]2O[C@H]12)C(=O)O
inactive: [1] -1.5% | [2] -12.8% | [3] -12.5% | [4] 0.35% | [5] 13.2% | [6] -10.9%

O=C(NCC1=NCCN1)c1ccccc1
inactive: [1] 2.3% | [2] -2.7% | [3] -13.7% | [4] 12% | [5] 6.45% | [6] 10.7%

CC(=O)NNC(=O)NCCCCCCNC(=O)NNC(C)=O
inactive: [1] 16.1% | [2] 20.2% | [3] 25.4% | [4] 16.2% | [5] 17.9% | [6] 26.5%
